# Measurements taken from PubChem BioAssay.
# Records with an inconclusive call do not appear. The source made the active and inactive calls. Unless noted, the rule behind the calls is not given here.
# Experiments:
# [1] = stimulators of insulin release from INS-1E, primary screen, cell-based, 5 mM glucose, NPC library (AID 1117329;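 active = compound raises insulin release from rat beta cells at 5 mM glucose, no numeric limit stated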); details: rat INS-1E insulin secretion, at 10 µM, stronger effect = higher value
# [2] = growth inhibition of GSK3B-pretreated HCT116 cells – cell-based, CellTiter-Glo, 0.2 to 20 µM (AID 1117336;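 active = compounds lowering colon cancer cell viability after pretreatment blocking the GSK3B kinase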); details: HCT116 viability after GSK3B inhibitor, at 20 µM, stronger effect = higher value
# [3] = inhibition of endothelial tube formation, primary screen, imaging, VEGF stimulated, CD31 staining, tube area, NPC library (AID 1117340;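 active = compound that reduces growth-factor-driven endothelial tube area in a mixed cell culture, no cutoff stated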); details: VEGF-stimulated ADSC/ECFC co-culture, at 10 µM, stronger effect = higher value
# [4] = glucagon-like peptide 1 release enhancers, primary assay, NCI-H716 cell line, NPC library (AID 1117341;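 active = compound raises GLP1 secretion from the human gut endocrine cells, with no numeric limit stated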); details: NCI-H716 cells, at 10 µM, stronger effect = higher value
# [5] = HCT116 colon cancer cell growth inhibition, primary screen, CellTiter-Glo luminescence, NPC library (AID 1117342;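 active = compounds that lower survival of HCT116 colon cancer cells in the luminescence readout, no numeric limit stated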); details: at 20 µM (top of the series)
# [6] = CellTiter-Glo luminescent readout of SW480 viability loss, NPC library primary (AID 1117343;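 active = compounds that lower viability of the colon cancer cells in the luminescence readout, with no numeric limit stated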); details: CellTiter-Glo luminescence; at 20 µM (top of the series)
# [7] = decreased DLD-1 cellular survival, CellTiter-Glo luminescent readout, NPC compound collection, primary HTS (AID 1117346;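 active = compounds that lower survival of DLD-1 colon cancer cells in the luminescence readout, no cutoff given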); details: DLD-1 viability, CellTiter-Glo luminescence; at 20 µM (top of the series)
# [8] = modulation of C. elegans fzo-1 (AID 1259413);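 note: fzo-1 mutant C. elegans worms in liquid wells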; details: C. elegans fzo-1 modulator screen, mean read-out; stronger effect = higher value
# [9] = differential killing of epithelial or mesenchymal cells, primary screen, imaging, PC-3E GFP, TEM4-18 mCherry, co-culture (AID 1345086;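 active = compounds killing one labelled cell type while sparing the other, by normalised counts and ratio limits, not self-fluorescent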;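 for all read-outs here: cells exposed to compound for 72 h before imaging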;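 for red/green cell ratio (normalised): normalised mesenchymal count divided by normalised epithelial count so high means epithelial killing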); details: imaging cell counts, at 1 µM; for red/green cell ratio (normalised): actives lie on both sides, counts scaled to control wells, 1 = unselective
# [10] = tested on: Aerobactin synthetase IucA (Klebsiella pneumoniae); test: IucA aerobactin synthetase inhibitors, biochemical, Tocris library, absorbance (AID 1345561); details: purified IucA enzyme assay, absorbance (OD) read-out; stronger effect = lower value;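 tested at 8 µM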;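 note: 100% = enzyme without compound and 0% = no enzyme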
# [11] = growth inhibition of DIPG glioma cells, dose response, cell-based, SU-DIPG-XIII, MIPE4.0, CellTiter-Glo, qHTS (AID 1347061; cut-off not given, nearly all actives have AC50 up to about 37 µM;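 note: cells exposed to compound for 48 hours before readout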); details: SU-DIPG-XIII viability, CellTiter-Glo ATP luminescence
# [12] = growth inhibition of DIPG glioma cells, dose response, cell-based, JHH-DIPG-1, MIPE4.0, CellTiter-Glo, qHTS (AID 1347062; cut-off not given, nearly all actives have AC50 up to about 27 µM); details: JHH-DIPG-1 viability, CellTiter-Glo ATP luminescence
# [13] = growth inhibition of DIPG glioma cells, dose response, cell-based, SU-DIPG-IV, MIPE4.0, CellTiter-Glo, qHTS (AID 1347063; cut-off not given, nearly all actives have AC50 up to about 30 µM;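 note: compound exposure lasted 48 hours before the viability readout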); details: SU-DIPG-IV viability, CellTiter-Glo ATP luminescence
# [14] = growth inhibition of DIPG glioma cells, dose response, cell-based, SU-DIPG-XVII, MIPE5.0, CellTiter-Glo, qHTS (AID 1347060; cut-off not given, nearly all actives have AC50 up to about 26 µM); details: SU-DIPG-XVII viability, CellTiter-Glo ATP luminescence
# [15] = measured here: epithelial PC-3E GFP cell survival
# [16] = measured here: mesenchymal TEM4-18 mCherry cell survival
Compound,insulin secretion stimulation [1],viability decrease [2],tube area decrease [3],GLP1 secretion stimulation [4],inhibition of viability [5],viability decrease (inhibition) [6],viability decrease (inhibition) [7],mean signal [8],red/green cell ratio (normalised) [9],"normalised cell number [9, 15]","normalised cell number [9, 16]",remaining activity [10],outcome [11],outcome [12],outcome [13],outcome [14]
CC(C)(O)c1ccccc1CC[C@@H](SCC1(CC(=O)O)CC1)c1cccc(/C=C/c2ccc3ccc(Cl)cc3n2)c1,1.4% (inactive),111% (active),-7.2% (inactive),80.8% (active),114% (active),133% (active),102% (active),259 (inactive),–,–,–,–,–,–,–,–
Cc1cccc(C)c1NC(=O)C(C)N (stereo not drawn),0.2% (inactive),-2.3% (inactive),-7.9% (inactive),-0.6% (inactive),-4.1% (inactive),0.1% (inactive),-5.7% (inactive),270 (inactive),0.66 (inactive),1.32,0.88,–,–,–,–,–
COc1ccc(C(=O)NCc2ccc(OCCN(C)C)cc2)cc1OC,0.75% (inactive),-2.9% (inactive),4.2% (inactive),-0.4% (inactive),7% (inactive),-4.6% (inactive),-7.9% (inactive),262 (inactive),0.88 (inactive),1.24,1.1,–,–,–,–,–
OCCOCCN1CCN(C2=Nc3ccccc3Sc3ccccc32)CC1,2.8% (inactive),-12.8% (inactive),18.9% (inactive),2.3% (inactive),10.6% (inactive),14% (inactive),7.8% (inactive),248 (inactive),0.87 (inactive),1.08,0.94,–,–,–,–,–
O=C1[C@H]2CCCC[C@H]2C(=O)N1CCCCN1CCN(c2nsc3ccccc23)CC1,5.5% (inactive),70.3% (active),25.8% (inactive),9% (inactive),88.1% (active),115% (active),99.8% (active),254 (inactive),–,–,–,–,–,–,–,–
COc1ccc(CN2CCN(C(c3ccc(F)cc3)c3ccc(F)cc3)CC2)c(OC)c1OC,1.6% (inactive),108% (active),-1.5% (inactive),2.3% (inactive),110% (active),133% (active),101% (active),204 (inactive),1.08 (inactive),0.96,1.03,–,–,–,–,–
Cc1ncc([N+](=O)[O-])n1CC(O)CCl (stereo not drawn),-1.6% (inactive),-3.65% (inactive),-4.9% (inactive),-0.1% (inactive),0.2% (inactive),-45.6% (inactive),-4.95% (inactive),246 (inactive),1.07 (inactive),1.1,1.18,–,–,–,–,–
CC[N+](C)(CC)CCOC(=O)C(O)(c1ccccc1)C1CCCCC1 (stereo not drawn),-1.5% (inactive),-16.6% (inactive),-4.7% (inactive),-3.3% (inactive),0.4% (inactive),0.8% (inactive),-8.3% (inactive),260 (inactive),0.95 (inactive),1.13,1.07,–,–,–,–,–
COc1ccccc1N1CCN(CC(O)COc2cccc3ccccc23)CC1 (stereo not drawn),0.4% (inactive),0.8% (inactive),35.4% (inactive),10% (inactive),64.7% (active),92.1% (active),59.3% (active),202 (inactive),0.7 (inactive),1.13,0.8,100% (inactive),inactive,inactive,–,–
O=C(CCNNC(=O)c1ccncc1)NCc1ccccc1,-2.7% (inactive),29.1% (inactive),-20.5% (inactive),0.6% (inactive),-8.3% (inactive),81.2% (active),31.8% (inactive),273 (inactive),1.02 (inactive),1.02,1.04,–,–,–,–,–
CN1CCCCC1CCN1c2ccccc2Sc2ccc(S(C)=O)cc21 (stereo not drawn),15.2% (inactive),51% (active),16.9% (inactive),12.7% (inactive),36.7% (active),31.7% (inactive),9.3% (inactive),243 (inactive),1.05 (inactive),1.11,1.16,–,–,–,–,–
CC(=O)OCC(=O)NCCCOc1cccc(CN2CCCCC2)c1,-0.7% (inactive),-69.8% (inactive),10.4% (inactive),-0.3% (inactive),-15.6% (inactive),22.9% (inactive),-31.7% (inactive),244 (inactive),1.02 (inactive),0.98,1,–,–,–,–,–
CNS(=O)(=O)Cc1ccc2[nH]cc(CCN(C)C)c2c1,0.3% (inactive),-2.3% (inactive),15.1% (inactive),1.4% (inactive),-2.93% (inactive),66.2% (active),-3.8% (inactive),224 (inactive),1.17 (inactive),1.07,1.25,127% (inactive),inactive,inactive,inactive,–
CN1CCC(=C2c3ccccc3CC(=O)c3sccc32)CC1,3.05% (inactive),10.7% (inactive),-3.1% (inactive),5.2% (inactive),15.7% (inactive),38.1% (inactive),-6.6% (inactive),231 (inactive),0.94 (inactive),1.17,1.1,118% (inactive),–,inactive,–,inactive
